Source: PubChem (several laboratories)
Bead autofluor = compound fluorescence in toxin protease inhibitor counterscreen. compound autofluorescence counterscreen, microsphere flow cytometry; stronger effect = higher value. fluorescence intensity (test concentration not listed). 3.1% of 360,000 active. AID 624483; in the data active = fluorescence intensity above about 16000; inconclusive = no clear call, values can overlap the other calls
BoNT-F LC inh = blocks Botulinum neurotoxin F light chain protease; 0.22% of 360,000 active; AID 588497; inhibition, % at 10 µM; Multiplex microsphere protease cleavage assay, flow cytometry; in the data active = inhibition above about 35%, passing the limit was not always enough; inconclusive = no clear call, values can overlap the other calls
Anthrax LF inh2 = blocks Bacillus anthracis lethal factor protease; multiplex microsphere protease cleavage assay, LF; inhibition, % at 10 µM; 0.12% of 360,000 active
Target sequence (P15917 whole entry, looked up): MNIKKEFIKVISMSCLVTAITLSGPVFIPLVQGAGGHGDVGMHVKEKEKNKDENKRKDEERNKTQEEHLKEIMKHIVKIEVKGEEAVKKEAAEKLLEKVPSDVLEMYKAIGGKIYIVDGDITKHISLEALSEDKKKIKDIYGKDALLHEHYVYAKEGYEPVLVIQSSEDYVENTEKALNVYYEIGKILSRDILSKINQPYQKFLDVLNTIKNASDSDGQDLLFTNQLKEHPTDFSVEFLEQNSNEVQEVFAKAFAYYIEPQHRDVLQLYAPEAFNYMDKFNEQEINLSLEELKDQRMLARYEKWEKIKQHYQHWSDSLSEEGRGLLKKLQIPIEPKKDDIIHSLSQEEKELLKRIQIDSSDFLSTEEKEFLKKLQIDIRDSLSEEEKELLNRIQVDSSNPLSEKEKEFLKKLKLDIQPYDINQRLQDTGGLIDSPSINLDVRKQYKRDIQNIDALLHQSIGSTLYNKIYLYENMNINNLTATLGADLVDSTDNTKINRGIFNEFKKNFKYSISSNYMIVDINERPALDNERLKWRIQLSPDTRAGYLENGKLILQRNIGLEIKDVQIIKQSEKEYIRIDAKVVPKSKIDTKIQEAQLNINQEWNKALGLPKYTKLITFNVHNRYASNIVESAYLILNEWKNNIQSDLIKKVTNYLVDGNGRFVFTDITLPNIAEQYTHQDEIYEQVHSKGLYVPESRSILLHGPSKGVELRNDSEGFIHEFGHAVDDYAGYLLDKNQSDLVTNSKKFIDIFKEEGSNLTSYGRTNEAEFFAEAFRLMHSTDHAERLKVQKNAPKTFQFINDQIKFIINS
BoNT-A LC inh2 = blocks Botulinum neurotoxin A light chain protease; multiplex microsphere protease substrate cleavage, flow cytometry; inhibition, % at 10 µM; 0.17% of 360,000 active; AID 588499
3CLpro inhibitor = SARS-CoV 3CLpro protease inhibition. P0C6X7. recombinant SARS-CoV 3CLpro, quenched FRET peptide cleavage. inhibition, % at 6 µM. 0.14% of 290,000 active; in the data active = inhibition above about 12%
CCHF vOTU inh = CCHFV vOTU protease inhibition. Pep-AMC fluorescence. inhibition, % at 11.5 µM. 0.55% of 370,000 active; in the data active = inhibition above about 30%
Hits are given with their value; - = inactive; ? = inconclusive; . = not tested or not shown. Hits are enriched below; roughly 3.9% of the tested compounds scored in any of these assays. Cut-off read from the data, not from the text of the source, unless noted: active = inhibition above about 30%; inconclusive = no clear call, values can overlap the other calls; inactive = below that.

SMILES	Bead autofluor	BoNT-F LC inh	Anthrax LF inh2	BoNT-A LC inh2	3CLpro inhibitor	CCHF vOTU inh
CC1CCCN(C(=O)c2ccc3c(=O)n(Cc4ccc5c(c4)OCO5)c(=S)[nH]c3c2)C1 (centres undefined)	22529	-	-	-	-	-
CCn1cc(C(=O)N2CCN(Cc3ccc(C)cc3)CC2)c(=O)c2ccc(C)nc21	.	.	.	.	.	-
COc1ccc(Cl)cc1NC(=O)Nc1ccc(Br)cn1	17461	-	-	?	-	-
Cc1cccc(CNC(=S)OC2CCC23CCC(c2ccccc2)CC3)c1 (centres undefined)	.	.	.	.	.	-
Cc1cccc(NS(=O)(=O)c2ccc(C3CCCCC3)cc2)c1	-	-	-	-	-	-
COc1ccc(NC(=O)C2=C(C)NC(=O)NC2c2cccc(OC)c2OC)c(OC)c1 (centres undefined)	20365	-	-	?	-	-
N#CCC[C@@H]1CC[C@]2(CCCN(C(=O)C3CCCC3)C2)O1	.	.	.	.	.	-
CCOC(=O)c1oc2ccccc2c1NC(=O)c1cccc(OC)c1	22777	-	-	-	-	-
O=C(N/N=C/c1ccco1)c1ccncc1	24013	-	-	-	-	-
O=C(OCCN=C1NS(=O)(=O)c2ccccc21)C1CC(=O)N(c2ccc3ccccc3c2)C1 (centres undefined)	19051	-	-	?	-	-
COc1cccc(C(=O)N[C@H](C(=O)N2CCC[C@H]2C(=O)NCCc2ccccc2Cl)C2CCCCC2)c1	.	.	.	.	.	-
COC(=O)n1c(=O)oc2cc(S(=O)(=O)N3CCOCC3)ccc21	20705	-	-	-	-	-
O=C(Nc1ccc(F)cc1)OC[C@@H]1CSCCS(=O)(=O)N1	.	.	.	.	.	-
Cc1cc(/C=C2\SC(=O)N(C)C2=O)c(C)n1-c1ccc(O)cc1	-	?	-	-	-	-
O=C(Nn1c(O)c(C=C2N=c3ccccc3=N2)sc1=S)c1ccccc1Cl	-	55	65	61	-	-
Oc1[nH]c2ccccc2c1N=Nc1ccccn1	-	-	-	-	.	-
COc1ccc2c(Cl)c(C(=O)N/N=C/c3c(C)[nH]c4ccccc34)sc2c1	20361	-	-	36	-	-
COCCOC(=O)c1c(C)oc2ccc(OC(=O)c3cccs3)cc12	22293	-	-	-	-	-
COc1ccc(C(=O)C(Cc2ccccc2)N(C)C)cc1 (centres undefined)	16157	-	-	-	-	-
CCOC(=O)C1=C(C(=O)OCC)C2N(Cc3ccc(Br)cc3)c3ccccc3[C@@]23C[C@@H](C(=O)OC)N(S(=O)(=O)c2ccc(C(F)(F)F)cc2)C3=N1 (some centres undefined)	.	.	.	.	.	-
NC(=O)Cn1nnc(-c2ccc(C(F)(F)F)cc2)n1	21710	-	-	?	-	-
CCOC(=O)C[n+]1c(C)csc1C	-	-	-	-	-	-
CCCCOCCCNC(=O)C[C@H]1C[C@@]2(C(=O)OC)C(=C[C@H](C3CCCC3)O[C@@H]2C)N(Cc2cccc3ccccc23)C1=O	.	.	.	.	.	-
CCn1c(C(=O)NCCCN2CCc3ccccc3C2)cc2sccc21	24380	-	-	-	-	-
Cc1ccc(C(=C2C3C=CC2C2C(=O)NC(=O)C32)c2ccc(C)cc2)cc1 (centres undefined)	20213	-	-	-	-	.
SMILES	Bead autofluor	BoNT-F LC inh	Anthrax LF inh2	BoNT-A LC inh2	3CLpro inhibitor	CCHF vOTU inh
COC(=O)c1ccc(/C=C/C(=O)c2ccc(OC)cc2)cc1	22281	-	-	-	-	-
CCOC(=O)c1c(NC(C)=O)sc2c1CCC(C=O)=C2Sc1ccccc1	-	39.6	41.3	50.0	-	-
CC1(C)Cc2c(sc3ncnc(N)c23)CO1	18415	-	-	-	-	-
COc1cc([N+](=O)[O-])cc(/C=N/NC(=O)C(C)Nc2cccc3ccccc23)c1O (centres undefined)	-	-	-	-	-	-
COc1cccc(NC(=O)C(C)C)c1	-	-	-	-	.	-
CN1NC(=O)c2ccccc2NC1=S	.	.	.	.	.	-
O=c1[nH]c2ccsc2c(=O)n1-c1ccc(F)c(Cl)c1	17764	-	-	?	-	-
CC1(C)NC(=O)N(CC(=O)Nc2nc(-c3ccc(F)cc3)cs2)C1=O	18087	-	-	-	-	-
CN(c1cccnc1)c1ccc(NC(=O)Cc2c[nH]c3ccccc23)cc1Br	.	.	.	.	.	-
Cn1c(Sc2ccc(C(F)(F)F)cc2[N+](=O)[O-])nnc1-c1ccccc1	18706	-	-	-	-	-
CCOc1ccc(CNC(=O)CCSCc2ccccc2F)cc1OC	-	-	-	-	-	-
C=CCN(C(=O)[C@@H](C1CC1)[C@@H](O)c1ccc(Cl)cc1)c1ccccc1	.	.	.	.	.	-
O=S1(=O)c2ccc(N3CCC[C@@H]3CO)cc2O[C@@H]2CCN1C2	.	.	.	.	.	-
CCOCCC(=O)Nc1cc(Cl)ccc1OC	22752	-	-	-	-	-
O=C(CCC(=O)OCC(F)(F)C(F)F)Nc1ccc(F)cc1F	-	-	-	-	-	-
COC(=O)CCCn1cc(CN2CC=CS2(=O)=O)nn1	.	.	.	.	.	-
COc1ccc2nc(NCCO)[nH]c2c1	-	-	-	-	-	-
CC(C)CN1C(=O)C[C@@]2(C(=O)N(C)c3ccc(NS(=O)(=O)C4CC4)cc32)C1c1ccccc1 (some centres undefined)	.	.	.	.	.	-
Cc1ccccc1CN1CCCCC(NC(=O)c2ccc(F)c(F)c2)C1=O (centres undefined)	.	.	.	.	.	-
CCOC(=O)c1sc(NS(=O)(=O)c2ccccc2Cl)nc1C	26130	-	-	-	-	-
O=C(Cn1nc(-c2ccc(Cl)cc2)c2ccccc2c1=O)NCC1CCCO1 (centres undefined)	-	-	-	-	-	-
CCOC(=O)N1CCC(NC(=O)C2CCN(C(=O)N3CC(C)Oc4ccc(C)cc43)CC2)CC1 (centres undefined)	-	-	-	-	-	-
O=C(ON=C1CCN(c2ccc([N+](=O)[O-])cc2)CC1)c1ccccc1	19501	-	-	?	-	-
CCOC(=O)N1CCN(C(=O)c2ccc(NC(C)=O)cc2)CC1	-	-	-	-	-	-
C[C@@H](CCCCC1(C)OCCO1)CCC(=O)N(c1ccccc1)c1ccccc1	.	.	.	.	.	-
SMILES	Bead autofluor	BoNT-F LC inh	Anthrax LF inh2	BoNT-A LC inh2	3CLpro inhibitor	CCHF vOTU inh
CN1CC[n+]2cnc3ccccc3c21	18857	-	-	?	-	-
c1ccc(CCc2nn3c(Cn4cnc5ccccc54)nnc3s2)cc1	-	-	-	-	-	-
Cc1cc(=O)oc2cc(OC(C)C(=O)N3CCOCC3)ccc12 (centres undefined)	23796	-	-	-	-	-
O=c1c2c(n3nnnc3n1Cc1ccc(Cl)cc1)-c1ccccc1CC21CCCC1	.	.	.	.	.	-
CCC(C(=O)NC1CCCC1)N(C(=O)Cn1nnc(-c2ccc(C)o2)n1)c1cnc2ccccc2c1 (centres undefined)	26220	-	-	-	-	-
COc1ccc(S(=O)(=O)CCC(=O)NCCc2ccc(C)cc2)cc1	16185	-	-	-	-	-
COCCC1CCCCN1C(=O)c1cc(COc2ccc(-n3cncn3)cc2)on1 (centres undefined)	35235	-	-	-	-	-
CCC(CO)Nc1ccc([N+](=O)[O-])c2cccnc12 (centres undefined)	22808	-	-	-	-	-
